# Data from PubChem BioAssay (Tox21).
# A number with no mark means an inactive call. Inconclusive results are not listed. A call without a number means that no potency is given here. Activity calls are given as the source filed them. The call rests on the fitted dose curve; in most records, active means well fitted curve in the direction sought with a large enough effect in the repeat runs; inconclusive means weak or mixed curves; inactive means no such curve, though single readings can be large; an effect the other way counts as inactive or inconclusive.
# How the values were obtained:
# [1] = Human pregnane X receptor (PXR) small molecule agonists, qHTS cell viability counter screen (AID 1346977); further: nearly all actives have a fitted effect of over 50% in size; further: potency means the concentration at half of the fitted maximal effect
# Outline: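 Fluorescence read-out (CellTiter-Fluor) of viability in PXR-Luc HepG2 cells, multiplexed with the luciferase agonist read. Compounds in DMSO added after 5hr plating; 24hr total exposure at 37C, 5% CO2.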
# [2] = Caspase-3/7 induction in CHO-K1 cells by small molecules, qHTS cell viability counter screen (AID 1346979); further: nearly all actives have a fitted effect of over 35% in size; further: potency means the concentration at half of the fitted maximal effect
# Outline: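 CHO-K1 wt, 1,500 cells/well; 5hr pre-incubation 37C/5% CO2; compound pin transfer (DMSO); 16hr exposure; CellTiter-Fluor added, 1hr, fluorescence read.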
# [3] = Caspase-3/7 induction in CHO-K1 cells by small molecules, qHTS assay (AID 1346980); further: nearly all actives have a fitted effect of over 15% in size; further: potency means the concentration at half of the fitted maximal effect
# Outline: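 Wild-type cells were seeded at 1,500 per well and settled 5 hr at 37 C, 5% CO2, then exposed to DMSO-dissolved compounds for 17 hr. Caspase-Glo 3/7 reagent was added, and luminescence was read after 30min at room temperature.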
# [4] = Caspase-3/7 induction in HepG2 cells by small molecules, qHTS cell viability counter screen (AID 1346981); further: nearly all actives have a fitted effect of over 30% in size; further: potency means the concentration at half of the fitted maximal effect; on activity change, negative = cytotoxicity: series mostly up to about 92 µM
# Outline: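 Cell viability is measured as a cytotoxicity counter screen alongside the Caspase-Glo 3/7 readout in identical wells. Wild-type HepG2 cells are treated with test compounds for 16 hr at 37 C before CellTiter-Fluor addition and a 1-hr incubation.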
# [5] = molecular target: Nuclear receptor subfamily 1 group I member 2 (Homo sapiens) (UniProt O75469); assay: Human pregnane X receptor (PXR) small molecule agonists, qHTS assay (AID 1346982); further: nearly all actives have a fitted effect of over 35% in size; further: potency means the concentration at half of the fitted maximal effect
# Outline: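 Cells: HepG2 stably carrying PXR-Luc. Medium held 5% charcoal-stripped FBS. Compounds in DMSO added after 5 hr plating, incubated 24 hr, then luminescence quantified with ONE-Glo.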
# [6] = molecular target: Cytochrome P450 2C19 (Homo sapiens) (UniProt P33261); assay: Cytochrome P450 Family 2 Subfamily C Member 19 (CYP2C19) small molecule antagonists: luciferase reporter qHTS assay (AID 1671197); further: nearly all actives have a fitted effect of over 65% in size; further: potency means the concentration at half of the fitted maximal effect; on activity change, negative = inhibition: series mostly up to about 120 µM
# Outline: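 P450-Glo CYP2C19 screening system; proluciferin substrate; DMSO compound stocks; 10 min RT preincubation; NADPH regeneration, 1 h at 37C; luciferin detection reagent, 20 min RT; luminescence as RLU.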
# [7] = molecular target: Cytochrome P450 1A2 (Homo sapiens) (UniProt P05177); assay: Cytochrome P450 Family 1 Subfamily A Member 2 (CYP1A2) small molecule antagonists: luciferase reporter qHTS assay (AID 1671199); further: nearly all actives have a fitted effect of over 50% in size; further: potency means the concentration at half of the fitted maximal effect; on activity change, negative = inhibition: series mostly up to about 120 µM
# Outline: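 Compounds were incubated with CYP1A2 and a luminogenic proluciferin substrate for 10 min at room temperature before the reaction was started with NADPH regeneration solution. After 1 h, detection reagent was added and light output, proportional to CYP activity, was recorded.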
# [8] = molecular target: Voltage-gated inwardly rectifying potassium channel KCNH2 (Homo sapiens) (UniProt Q12809); assay: Human Ether-a-go-go-Related Gene (hERG) channel small molecule antagonists: fluorescence cell-based qHTS assay (AID 1671200); further: nearly all actives have a fitted effect of over 50% in size; further: potency means the concentration at half of the fitted maximal effect;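 on activity change, negative = inhibition: hERG-expressing U2OS cells given a thallium stimulus after FluxOR II dye loading; series mostly up to about 77 µM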
# Outline: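 Read-out: thallium influx as a surrogate for potassium, tracked as fluorescence (480 nm ex/540 nm em) every second for 2 min after Stimulus Buffer addition in dye-loaded hERG-U2OS cells.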
# [9] = molecular target: Cytochrome P450 3A4 (Homo sapiens) (UniProt P08684); assay: Cytochrome P450 Family 3 Subfamily A Member 4 (CYP3A4) small molecule antagonists: luciferase reporter qHTS assay (AID 1671201); further: nearly all actives have a fitted effect of over 50% in size; further: potency means the concentration at half of the fitted maximal effect; on activity change, negative = inhibition: series mostly up to about 120 µM
# Outline: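 Luminescent readout (RLU) proportional to CYP3A4 activity, from luciferin generated off a proluciferin substrate. Enzyme–substrate mix plus compound 10 min at room temp, NADPH regeneration 1 h, detection reagent 20 min.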
# [10] = Caspase-3/7 induction in HepG2 cells by small molecules, qHTS assay (AID 1346978); further: nearly all actives have a fitted effect of over 15% in size
# Outline: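 Wild-type HepG2 cells (2,000/well) were settled 5 h at 37 C, 5% CO2, then exposed to compounds in DMSO for 17 h. Caspase-3/7 activity was read by luminescence 30 min after adding Caspase-Glo 3/7 reagent at room temperature.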
# [11] = molecular target: Nuclear receptor subfamily 1 group I member 2 (Rattus norvegicus) (UniProt Q9R1A7); assay: Rat pregnane X receptor (rPXR) activation by small molecules, qHTS assay (AID 1346983); conditions: rPXR luciferase reporter cells, One-Glo luminescence, 24 h; max activation: hits give high values; further: nearly all actives have a fitted effect of over 20% in size; further: potency means the concentration at half of the fitted maximal effect
# Outline: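 Cell-based rPXR luciferase reporter assay, 2,000 cells per well, rested 5hr at 37 C before compound addition in DMSO, then 24 hr at 37 C. One-Glo reagent was added and luminescence read after 30 min at room temperature.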
# [12] = molecular target: Nuclear receptor subfamily 1 group I member 2 (Homo sapiens) (UniProt O75469); assay: Human pregnane X receptor (PXR) activation by small molecules, qHTS assay (AID 1346985); further: nearly all actives have a fitted effect of over 40% in size; further: potency means the concentration at half of the fitted maximal effect
# Outline: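 DPX-2 cells (HepG2 co-transfected with a PXR response element and a CYP3A4-promoter luciferase construct) were seeded at 2,000 per well, rested 5 hr at 37C, then exposed to DMSO-dissolved compounds for 24 hr. Activation was read as luciferase luminescence.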
# [13] = molecular target: Nuclear receptor subfamily 1 group I member 2 (Homo sapiens) (UniProt O75469); assay: CYP3A4 induction through human pregnane X receptor (PXR) by small molecules, qHTS assay (AID 1346984); further: nearly all actives have a fitted effect of over 40% in size
# Outline: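 Quantitative HTS in DPX-2 cells, i.e. HepG2 transfected with PXR response element and CYP3A4-promoter luciferase. Compounds in DMSO incubated 24hr at 37C; then P450-Glo CYP3A4 substrate, 3uM final, 3hr; One-Glo luminescence.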
# [14] = molecular target: Cytochrome P450 2C9 (Homo sapiens) (UniProt P11712); assay: Cytochrome P450 Family 2 Subfamily C Member 9 (CYP2C9) small molecule antagonists: luciferase reporter qHTS assay (AID 1671198); further: nearly all actives have a fitted effect of over 50% in size; further: potency means the concentration at half of the fitted maximal effect; on activity change, negative = inhibition: series mostly up to about 120 µM
# Outline: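 CYP2C9 activity was measured with a P450-Glo proluciferin substrate. Enzyme–substrate mix was held with compound for 10 min at room temperature, then NADPH regeneration solution was added for 1 h at 37C. Luciferin product was read as luminescence.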
# [15] = molecular target: Cytochrome P450 2D6 (Homo sapiens) (UniProt P10635); assay: Cytochrome P450 Family 2 Subfamily D Member 6 (CYP2D6) small molecule antagonists: luciferase reporter qHTS assay (AID 1671196); further: nearly all actives have a fitted effect of over 50% in size; further: potency means the concentration at half of the fitted maximal effect; on activity change, negative = inhibition: series mostly up to about 120 µM
# Outline: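 Enzyme and proluciferin substrate were first combined with test chemical for 10 min at room temperature. Adding NADPH regeneration solution started a 1 h reaction, stopped with luciferin detection reagent and read by luminescence 20 min later.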
# Cytochrome P450 2C19 (Homo sapiens), sequence (P33261 whole entry, looked up): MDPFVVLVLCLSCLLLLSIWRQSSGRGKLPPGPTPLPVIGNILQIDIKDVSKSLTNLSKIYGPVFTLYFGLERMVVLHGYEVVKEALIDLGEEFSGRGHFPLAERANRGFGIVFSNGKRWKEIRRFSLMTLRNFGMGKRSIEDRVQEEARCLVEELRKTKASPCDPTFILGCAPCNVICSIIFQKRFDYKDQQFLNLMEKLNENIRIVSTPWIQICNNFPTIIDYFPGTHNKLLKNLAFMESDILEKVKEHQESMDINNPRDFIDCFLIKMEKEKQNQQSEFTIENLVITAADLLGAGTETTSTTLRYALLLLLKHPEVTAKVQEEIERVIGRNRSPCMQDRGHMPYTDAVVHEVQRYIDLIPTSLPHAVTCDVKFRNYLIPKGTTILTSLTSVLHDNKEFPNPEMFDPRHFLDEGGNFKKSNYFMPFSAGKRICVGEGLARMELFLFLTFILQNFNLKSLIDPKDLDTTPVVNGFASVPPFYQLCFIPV
# Voltage-gated inwardly rectifying potassium channel KCNH2 (Homo sapiens), sequence (Q12809 whole entry, looked up): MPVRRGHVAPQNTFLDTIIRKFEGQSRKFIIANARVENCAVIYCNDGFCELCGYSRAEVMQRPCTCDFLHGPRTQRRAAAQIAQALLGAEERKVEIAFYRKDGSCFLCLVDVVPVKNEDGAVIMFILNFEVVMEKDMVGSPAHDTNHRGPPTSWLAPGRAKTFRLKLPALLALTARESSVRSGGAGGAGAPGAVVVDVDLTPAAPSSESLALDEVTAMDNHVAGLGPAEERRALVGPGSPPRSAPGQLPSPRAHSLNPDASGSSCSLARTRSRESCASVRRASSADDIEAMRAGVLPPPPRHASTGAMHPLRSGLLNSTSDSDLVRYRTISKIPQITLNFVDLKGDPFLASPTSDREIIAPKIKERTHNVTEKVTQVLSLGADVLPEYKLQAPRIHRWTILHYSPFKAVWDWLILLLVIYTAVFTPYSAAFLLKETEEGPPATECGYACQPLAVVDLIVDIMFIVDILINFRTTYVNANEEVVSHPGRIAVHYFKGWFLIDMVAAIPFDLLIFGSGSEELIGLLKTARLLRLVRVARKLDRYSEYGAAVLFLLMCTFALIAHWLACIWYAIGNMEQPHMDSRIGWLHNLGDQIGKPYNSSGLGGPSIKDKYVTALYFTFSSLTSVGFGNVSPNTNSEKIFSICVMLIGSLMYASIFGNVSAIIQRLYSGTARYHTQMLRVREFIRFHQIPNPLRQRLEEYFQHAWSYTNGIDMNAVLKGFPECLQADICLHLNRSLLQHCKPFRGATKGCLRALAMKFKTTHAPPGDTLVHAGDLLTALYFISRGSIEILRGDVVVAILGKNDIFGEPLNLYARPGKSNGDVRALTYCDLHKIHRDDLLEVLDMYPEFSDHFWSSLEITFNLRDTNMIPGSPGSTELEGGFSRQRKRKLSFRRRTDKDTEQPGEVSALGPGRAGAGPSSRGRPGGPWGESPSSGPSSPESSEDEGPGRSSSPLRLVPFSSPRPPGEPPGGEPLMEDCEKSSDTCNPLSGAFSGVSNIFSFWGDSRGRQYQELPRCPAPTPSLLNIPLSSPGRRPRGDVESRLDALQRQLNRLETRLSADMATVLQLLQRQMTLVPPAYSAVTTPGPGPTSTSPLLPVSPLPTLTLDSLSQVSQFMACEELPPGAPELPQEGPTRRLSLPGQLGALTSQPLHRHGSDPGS
# Nuclear receptor subfamily 1 group I member 2 (Rattus norvegicus), sequence (Q9R1A7 whole entry, looked up): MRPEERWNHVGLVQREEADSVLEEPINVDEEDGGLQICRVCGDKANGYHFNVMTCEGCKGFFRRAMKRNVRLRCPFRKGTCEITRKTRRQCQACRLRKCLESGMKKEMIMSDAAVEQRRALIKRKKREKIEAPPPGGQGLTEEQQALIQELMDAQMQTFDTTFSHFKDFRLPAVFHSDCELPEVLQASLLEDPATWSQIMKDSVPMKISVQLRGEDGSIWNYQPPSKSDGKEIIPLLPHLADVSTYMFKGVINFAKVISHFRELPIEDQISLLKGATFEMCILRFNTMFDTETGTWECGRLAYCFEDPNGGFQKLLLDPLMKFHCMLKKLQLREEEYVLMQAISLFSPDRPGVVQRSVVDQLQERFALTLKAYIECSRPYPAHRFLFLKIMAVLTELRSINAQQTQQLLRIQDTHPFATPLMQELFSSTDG
# Cytochrome P450 2C9 (Homo sapiens), sequence (P11712 whole entry, looked up): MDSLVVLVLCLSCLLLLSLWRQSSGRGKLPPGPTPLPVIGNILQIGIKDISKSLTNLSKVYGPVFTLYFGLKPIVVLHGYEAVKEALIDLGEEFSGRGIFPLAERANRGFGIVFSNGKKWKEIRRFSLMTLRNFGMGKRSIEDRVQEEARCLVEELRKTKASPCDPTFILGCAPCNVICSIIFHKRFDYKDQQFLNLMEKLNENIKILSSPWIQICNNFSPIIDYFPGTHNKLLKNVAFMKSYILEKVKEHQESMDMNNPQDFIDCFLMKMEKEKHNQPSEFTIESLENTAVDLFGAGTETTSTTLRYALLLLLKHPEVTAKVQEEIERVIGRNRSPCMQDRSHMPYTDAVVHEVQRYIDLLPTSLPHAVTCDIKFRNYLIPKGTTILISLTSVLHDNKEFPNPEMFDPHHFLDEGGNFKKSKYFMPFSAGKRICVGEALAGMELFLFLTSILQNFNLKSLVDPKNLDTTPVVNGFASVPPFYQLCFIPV
# Cytochrome P450 1A2 (Homo sapiens), sequence (P05177 whole entry, looked up): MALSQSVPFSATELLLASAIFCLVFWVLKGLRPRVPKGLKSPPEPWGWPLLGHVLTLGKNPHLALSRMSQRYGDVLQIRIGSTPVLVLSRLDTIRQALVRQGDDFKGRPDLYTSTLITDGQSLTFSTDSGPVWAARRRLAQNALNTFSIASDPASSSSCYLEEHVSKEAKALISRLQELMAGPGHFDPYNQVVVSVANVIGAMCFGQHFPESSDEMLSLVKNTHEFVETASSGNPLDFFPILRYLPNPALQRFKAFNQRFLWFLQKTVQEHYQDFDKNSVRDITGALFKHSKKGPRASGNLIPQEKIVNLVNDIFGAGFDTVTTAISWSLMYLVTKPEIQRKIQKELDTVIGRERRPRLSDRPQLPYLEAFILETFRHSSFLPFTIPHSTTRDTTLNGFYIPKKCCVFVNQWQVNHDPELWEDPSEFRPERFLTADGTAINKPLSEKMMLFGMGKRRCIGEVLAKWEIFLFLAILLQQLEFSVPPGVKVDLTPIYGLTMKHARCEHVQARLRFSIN
# Cytochrome P450 2D6 (Homo sapiens), sequence (P10635 whole entry, looked up): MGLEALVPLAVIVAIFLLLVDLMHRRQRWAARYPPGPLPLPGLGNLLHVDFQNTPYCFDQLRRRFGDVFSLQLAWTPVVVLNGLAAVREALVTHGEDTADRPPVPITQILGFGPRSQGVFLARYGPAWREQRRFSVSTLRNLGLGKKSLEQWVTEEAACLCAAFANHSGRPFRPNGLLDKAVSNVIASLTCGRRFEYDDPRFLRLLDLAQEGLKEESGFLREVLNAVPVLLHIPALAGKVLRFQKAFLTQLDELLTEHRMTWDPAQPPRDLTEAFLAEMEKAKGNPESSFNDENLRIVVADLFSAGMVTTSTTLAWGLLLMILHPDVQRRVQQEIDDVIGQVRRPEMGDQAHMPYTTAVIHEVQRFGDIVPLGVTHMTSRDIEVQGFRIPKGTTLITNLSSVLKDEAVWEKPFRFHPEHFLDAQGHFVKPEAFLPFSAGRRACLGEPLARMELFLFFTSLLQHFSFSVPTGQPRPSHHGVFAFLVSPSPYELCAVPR
# Cytochrome P450 3A4 (Homo sapiens), sequence (P08684 whole entry, looked up): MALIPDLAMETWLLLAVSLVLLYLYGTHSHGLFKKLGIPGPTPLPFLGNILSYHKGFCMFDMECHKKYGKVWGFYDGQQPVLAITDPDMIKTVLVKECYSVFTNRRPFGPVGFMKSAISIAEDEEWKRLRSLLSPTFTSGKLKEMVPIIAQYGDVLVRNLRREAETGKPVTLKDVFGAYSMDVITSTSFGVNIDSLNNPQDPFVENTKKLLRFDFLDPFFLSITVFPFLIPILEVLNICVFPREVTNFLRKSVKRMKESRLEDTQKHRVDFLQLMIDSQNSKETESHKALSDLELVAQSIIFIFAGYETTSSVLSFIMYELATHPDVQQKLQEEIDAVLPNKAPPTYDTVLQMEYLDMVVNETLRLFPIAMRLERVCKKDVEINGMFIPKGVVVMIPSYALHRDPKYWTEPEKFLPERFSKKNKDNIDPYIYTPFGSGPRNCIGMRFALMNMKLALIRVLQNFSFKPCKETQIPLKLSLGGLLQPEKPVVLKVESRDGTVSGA
# Nuclear receptor subfamily 1 group I member 2 (Homo sapiens), sequence (O75469 whole entry, looked up): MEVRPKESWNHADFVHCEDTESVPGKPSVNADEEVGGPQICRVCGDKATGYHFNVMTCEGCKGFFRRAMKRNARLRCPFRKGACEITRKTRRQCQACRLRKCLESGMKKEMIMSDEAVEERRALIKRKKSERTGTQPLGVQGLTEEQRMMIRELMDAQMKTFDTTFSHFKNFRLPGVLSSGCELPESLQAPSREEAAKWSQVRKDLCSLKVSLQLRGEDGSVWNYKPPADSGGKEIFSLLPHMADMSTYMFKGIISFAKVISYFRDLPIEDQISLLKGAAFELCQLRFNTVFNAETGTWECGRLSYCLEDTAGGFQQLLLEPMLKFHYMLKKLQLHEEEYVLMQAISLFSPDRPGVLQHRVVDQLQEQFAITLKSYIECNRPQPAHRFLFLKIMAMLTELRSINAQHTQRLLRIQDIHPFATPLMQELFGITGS
structure (smiles),measurement,setting,value
O=C(O)C1(C(=O)O)CCC1.[NH2-].[NH2-].[Pt+2],Potency,[1],inactive
same,Potency,[2],inactive
same,Potency,[3],inactive
same,Potency,[4],inactive
same,Potency,[5],inactive
same,Potency,[6],21.9 µM (active)
same,Potency,[7],13.8 µM (active)
same,Potency,[8],inactive
same,Potency,[9],inactive
OCc1cc(C(O)CNCCCCCCOCCCCc2ccccc2)ccc1O (configuration not stated),Potency,[10],inactive
same,Potency,[2],23.7 µM (active)
same,Potency,[3],inactive
same,Potency,[4],26.6 µM (active)
same,Potency,[5],inactive
same,max activation,[11],0.017%
same,Potency,[12],inactive
same,Potency,[6],inactive
same,Potency,[7],inactive
same,Potency,[8],2.68 µM (active)
CNCCCN1c2ccccc2CCc2ccccc21,Potency,[1],23.7 µM (active)
same,Potency,[3],inactive
same,Potency,[5],inactive
same,max activation,[11],-1.95%
same,Potency,[13],inactive
same,Potency,[12],inactive
same,Potency,[6],inactive
same,Potency,[14],inactive
same,Potency,[7],inactive
CN(C)CCN(Cc1ccsc1)c1ccccn1,Potency,[1],inactive
same,Potency,[2],inactive
same,Potency,[3],inactive
same,Potency,[4],inactive
same,Potency,[5],inactive
same,Potency,[6],inactive
same,Potency,[14],inactive
same,Potency,[7],inactive
same,Potency,[8],inactive
same,Potency,[9],inactive
OC(CN1CCC(Cc2ccc(F)cc2)CC1)c1ccc(Cl)cc1 (configuration not stated),Potency,[1],29.8 µM (active)
same,Potency,[3],inactive
same,max activation,[11],-1.2%
same,Potency,[12],inactive
same,Potency,[15],0.138 µM (active)
same,Potency,[6],inactive
same,Potency,[14],inactive
same,Potency,[7],inactive
same,Potency,[8],0.0849 µM (active)
same,Potency,[9],inactive
CC1(c2ccccc2)OC(C(=O)O)=CC1=O (configuration not stated),Potency,[1],inactive
same,Potency,[3],inactive
same,Potency,[4],inactive
same,Potency,[5],inactive
same,max activation,[11],-1.39%
same,Potency,[13],inactive
same,Potency,[12],inactive
same,Potency,[6],inactive
same,Potency,[14],inactive
same,Potency,[8],inactive
same,Potency,[9],inactive
COC(=O)C1=C(C)NC(COC(N)=O)=C(C(=O)OC(C)C)C1c1cccc(Cl)c1Cl (configuration not stated),Potency,[1],inactive
same,Potency,[2],13.3 µM (active)
same,Potency,[3],inactive
same,Potency,[6],15.5 µM (active)
same,Potency,[14],8.71 µM (active)
CNCCCCOc1ccccc1Cc1ccccc1,Potency,[1],26.6 µM (active)
same,Potency,[3],inactive
same,Potency,[4],inactive
same,Potency,[12],inactive
same,Potency,[15],2.45 µM (active)
same,Potency,[8],3.38 µM (active)
Brc1c2ccccc2c(Br)c2ccccc12,"activity change, negative = cytotoxicity",[1],4.3% [at 8.39 µM]
same,"activity change, negative = cytotoxicity",[2],14.3% [at 8.39 µM]
same,caspase-3/7 activation,[3],-0.773% [at 8.39 µM]
same,"activity change, negative = cytotoxicity",[4],5.61% [at 8.39 µM]
same,"activity change, negative = inhibition",[15],0.168% [at 10.5 µM]
same,"activity change, negative = inhibition",[6],-7.43% [at 10.5 µM]
same,"activity change, negative = inhibition",[14],-3.76% [at 10.5 µM]
same,"activity change, negative = inhibition",[8],-0.46% [at 6.97 µM]
same,"activity change, negative = inhibition",[9],1.1% [at 10.5 µM]
O=C(O)c1nc(Cl)c(Cl)c(Cl)c1Cl,Potency,[1],inactive
same,Potency,[2],inactive
same,Potency,[3],inactive
same,Potency,[4],inactive
same,Potency,[5],inactive
same,Potency,[15],28.3 µM (active)
same,Potency,[14],39.9 µM (active)
same,Potency,[8],inactive
same,Potency,[9],inactive
CCNc1cc(O)ccc1C,Potency,[1],inactive
same,Potency,[3],inactive
same,Potency,[4],inactive
same,Potency,[5],48 µM (active)
same,Potency,[15],39.5 µM (active)
same,Potency,[6],35.2 µM (active)
same,Potency,[14],9.92 µM (active)
same,Potency,[7],12.5 µM (active)
same,Potency,[8],inactive
same,Potency,[9],9.92 µM (active)
O=C(O)C(S)C(S)C(=O)O (configuration not stated),Potency,[1],inactive
same,Potency,[2],inactive
same,Potency,[3],inactive
same,Potency,[4],inactive
same,max activation,[11],-9.28%
same,Potency,[13],inactive
same,Potency,[12],inactive
same,Potency,[15],inactive
same,Potency,[6],inactive
same,Potency,[7],inactive
same,Potency,[8],inactive
same,Potency,[9],inactive
CCCCC(=O)OCC(=O)[C@H]1[C@H](C)C[C@H]2[C@@H]3C[C@H](F)C4=CC(=O)C=C[C@]4(C)[C@@]3(F)[C@@H](O)C[C@@]21C,Potency,[10],inactive
same,Potency,[2],inactive
same,Potency,[3],inactive
same,Potency,[4],inactive
COc1cc2c(cc1OC)C(C(C(=O)N(CCc1ccc(OC)c(OC)c1OC)CCc1ccc(OC)c(OC)c1OC)c1ccccc1)=NCC2 (configuration not stated),Potency,[10],inactive
same,Potency,[2],26.6 µM (active)
same,Potency,[3],inactive
same,Potency,[4],26.6 µM (active)
same,Potency,[5],2.66 µM (active)
same,Potency,[11],2.51 µM (active)
same,Potency,[13],inactive
same,Potency,[12],7.94 µM (active)
same,Potency,[6],12.3 µM (active)
same,Potency,[14],11 µM (active)
same,Potency,[7],inactive
Clc1ccc2c(c1)CCc1cccnc1C2=C1CCNCC1,Potency,[1],29.8 µM (active)
same,Potency,[5],inactive
same,max activation,[11],-7.49%
same,Potency,[12],14.1 µM (active)
COc1cc2nc(Cl)nc(N)c2cc1OC,Potency,[1],inactive
same,Potency,[2],inactive
same,Potency,[3],inactive
same,Potency,[4],inactive
same,Potency,[5],inactive
same,Potency,[15],inactive
same,Potency,[6],inactive
same,Potency,[7],2.75 µM (active)
same,Potency,[8],inactive
O=[N+]([O-])c1cccc(S(=O)(=O)O)c1,Potency,[1],inactive
same,Potency,[2],inactive
same,Potency,[3],inactive
same,Potency,[4],inactive
same,Potency,[15],7.21 µM (active)
same,Potency,[6],32.2 µM (active)
same,Potency,[7],40.5 µM (active)
same,Potency,[8],22.2 µM (active)
same,Potency,[9],36.1 µM (active)
COc1ccc(S(=O)(=O)N2C(=O)[C@@](c3ccccc3OC)(N3C[C@H](O)C[C@H]3C(=O)N(C)C)c3cc(Cl)ccc32)c(OC)c1,Potency,[1],54.5 µM (active)
same,Potency,[2],30.6 µM (active)
same,Potency,[3],61.1 µM (active)
same,Potency,[4],30.6 µM (active)
same,Potency,[5],61.1 µM (active)
same,Potency,[6],31.7 µM (active)
same,Potency,[14],39.9 µM (active)
same,Potency,[9],0.0894 µM (active)
Cc1ncc(CO)c(C=O)c1O,Potency,[1],inactive
same,Potency,[2],inactive
same,Potency,[4],inactive
same,Potency,[5],inactive
same,max activation,[11],-0.222%
same,Potency,[13],inactive
same,Potency,[12],inactive
same,Potency,[15],inactive
same,Potency,[6],inactive
same,Potency,[14],inactive
same,Potency,[8],inactive
same,Potency,[9],inactive
C/C=C/C=C/CO,Potency,[1],inactive
same,Potency,[2],inactive
same,Potency,[3],inactive
same,Potency,[4],inactive
same,Potency,[5],inactive
same,Potency,[15],inactive
same,Potency,[6],inactive
same,Potency,[8],inactive
same,Potency,[9],63.3 µM (active)
CCN(CC)c1ccc2c(-c3ccccc3C(=O)O)c3ccc(=[N+](CC)CC)cc-3oc2c1,Potency,[10],inactive
same,Potency,[2],2.17 µM (active)
same,Potency,[3],inactive
same,Potency,[4],5.45 µM (active)
same,Potency,[5],24.3 µM (active)
same,Potency,[15],35.6 µM (active)
same,Potency,[6],71 µM (active)
same,Potency,[14],28.3 µM (active)
same,Potency,[7],35.6 µM (active)
same,Potency,[8],inactive
same,Potency,[9],12.6 µM (active)
